Experimental data taken from PubChem BioAssay (NCATS).
Results filed as inconclusive are left out. The source made the active and inactive calls. Calls follow the shape of the dose curve; as a rule, active = well fitted cell-killing curve with a large enough effect; inconclusive = small, poorly fitted or top-dose-only effect, or effect the other way; inactive = flat fitted curve, though single readings scatter.

Key:
Experiment in all cases: Primary qHTS to identify gynecologic anti-cancer compounds using libraries of approved drugs and bioactive compounds (AID 1345084); also: nearly all actives have a fitted effect of over 55% in size
[1] = tested on: C33A; conditions: Gynecologic cancer cell panel viability, ATPlite luminescence, 48 h; series mostly up to 57.5 µM
How it was run: (§1)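 48 h compound exposure at 37 C, 5% CO2; five-point qHTS. ATPlite luminescence readout of cell ATP.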

[2] = tested on: CASKI; conditions: Gynecologic cancer cell panel viability, ATPlite luminescence, 48 h; series mostly up to 57.5 µM
How it was run: as §1

[3] = tested on: Es-2; conditions: Gynecologic cancer cell panel viability, ATPlite luminescence, 48 h; series mostly up to 57.5 µM
How it was run: as §1

[4] = tested on: HeLa; conditions: Gynecologic cancer cell panel viability, ATPlite luminescence, 48 h; series mostly up to 57.5 µM
How it was run: as §1

[5] = tested on: Hek293T; conditions: Gynecologic cancer cell panel viability, ATPlite luminescence, 48 h, control line for the selectivity index; series mostly up to 57.5 µM
How it was run: as §1

[6] = tested on: JEG-3; conditions: Gynecologic cancer cell panel viability, ATPlite luminescence, 48 h; series mostly up to 57.5 µM
How it was run: as §1

[7] = tested on: OV90; conditions: Gynecologic cancer cell panel viability, ATPlite luminescence, 48 h; series mostly up to 57.5 µM
How it was run: as §1

[8] = tested on: PA-1; conditions: Gynecologic cancer cell panel viability, ATPlite luminescence, 48 h; series mostly up to 57.5 µM
How it was run: as §1

[9] = tested on: SKOV3; conditions: Gynecologic cancer cell panel viability, ATPlite luminescence, 48 h; series mostly up to 57.5 µM
How it was run: as §1

[10] = tested on: Tov-21-G; conditions: Gynecologic cancer cell panel viability, ATPlite luminescence, 48 h; series mostly up to 57.5 µM
How it was run: as §1

[11] = tested on: Tov112D; conditions: Gynecologic cancer cell panel viability, ATPlite luminescence, 48 h; series mostly up to 57.5 µM
How it was run: as §1

[12] = tested on: CAOV3; conditions: Gynecologic cancer cell panel viability, ATPlite luminescence, 48 h; series mostly up to 57.5 µM
How it was run: as §1
% is scaled to controls: 0 for no effect and ±100 for the full control effect.

C/C=C(\C)C(=O)O[C@@H]1CC2[C@@H](CC=C3C[C@@H](O[C@H]4C[C@H](OC)[C@H](O[C@H]5C[C@H](OC)[C@H](O[C@H]6C[C@H](OC)[C@H](O[C@H]7C[C@@H](OC)[C@H](O[C@@H]8O[C@H](CO)[C@@H](O)[C@H](O)[C@H]8O)[C@@H](C)O7)[C@@H](C)O6)[C@@H](C)O5)[C@@H](C)O4)CC[C@@]32C)[C@@]2(O)CC[C@H](C(C)=O)[C@@]12C (stereo partly drawn)
inactive: activity change, negative = cytotoxicity [1] 1.71% [at 6.55 µM] | activity change, negative = cytotoxicity [2] -0.911% [at 6.55 µM] | activity change, negative = cytotoxicity [3] -1.08% [at 6.55 µM] | activity change, negative = cytotoxicity [4] -14.4% [at 6.55 µM] | activity change, negative = cytotoxicity [5] 11.8% [at 6.55 µM] | activity change, negative = cytotoxicity [6] -0.396% [at 6.55 µM] | activity change, negative = cytotoxicity [7] 3.72% [at 6.55 µM] | activity change, negative = cytotoxicity [8] -8.02% [at 6.55 µM] | activity change, negative = cytotoxicity [9] -0.126% [at 6.55 µM] | activity change, negative = cytotoxicity [10] 2.08% [at 6.55 µM] | activity change, negative = cytotoxicity [11] -2.78% [at 6.55 µM]

COc1c(C)c(OCC=C(C)C)cc2c1C(=O)NC2=O
inactive: Potency [1] | Potency [2] | Potency [3] | Potency [4] | Potency [5] | Potency [6] | Potency [7] | Potency [8] | Potency [9] | Potency [10] | Potency [11]

CC(=O)O[C@@H]1C[C@]2(C)[C@@]3(CCC4[C@@]5(C)CC[C@H](O[C@@H]6O[C@H](C(=O)O)[C@@H](O)[C@H](O[C@@H]7O[C@H](CO)[C@H](O)[C@H](O)[C@H]7O[C@@H]7O[C@@H](C)[C@H](O)[C@@H](O)[C@H]7O[C@@H]7OC[C@](O)(CO)[C@H]7O)[C@H]6O[C@@H]6O[C@H](CO)[C@H](O)[C@H](O)[C@H]6O)C(C)(C)C5CC[C@]42C)O[C@@H](O)[C@]12C3CC(C)(C)[C@@H](OC(=O)/C=C/c1ccc(O)c(O)c1)[C@@H]2OC(=O)/C=C/c1ccccc1 (stereo partly drawn)
inactive: activity change, negative = cytotoxicity [1] 8.85% [at 6.55 µM] | activity change, negative = cytotoxicity [2] 8% [at 6.55 µM] | activity change, negative = cytotoxicity [3] -3.99% [at 6.55 µM] | activity change, negative = cytotoxicity [4] 2.04% [at 6.55 µM] | activity change, negative = cytotoxicity [5] 0.066% [at 6.55 µM] | activity change, negative = cytotoxicity [6] -2.17% [at 6.55 µM] | activity change, negative = cytotoxicity [7] -7.75% [at 6.55 µM] | activity change, negative = cytotoxicity [8] 24% [at 6.55 µM] | activity change, negative = cytotoxicity [9] 3.32% [at 6.55 µM] | activity change, negative = cytotoxicity [10] 17% [at 6.55 µM] | activity change, negative = cytotoxicity [11] 6.15% [at 6.55 µM]

CCC/C=C/C(=O)O[C@H]1CC(C)(C)CC2[C@]13[C@H](O)O[C@@]21CCC2[C@@]4(C)CC[C@H](O[C@@H]5O[C@H](C(=O)O)[C@@H](O)[C@H](O[C@@H]6O[C@H](CO)[C@H](O)[C@H](O)[C@H]6O[C@@H]6O[C@@H](C)[C@H](O)[C@@H](O)[C@H]6O[C@@H]6OC[C@](O)(CO)[C@H]6O)[C@H]5O[C@@H]5O[C@H](CO)[C@H](O)[C@H](O)[C@H]5O)C(C)(C)C4CC[C@@]2(C)[C@]1(C)C[C@H]3OC(C)=O (stereo partly drawn)
inactive: activity change, negative = cytotoxicity [1] -4.15% [at 6.55 µM] | activity change, negative = cytotoxicity [2] 2.37% [at 6.55 µM] | activity change, negative = cytotoxicity [3] 2.55% [at 6.55 µM] | activity change, negative = cytotoxicity [4] -1.33% [at 6.55 µM] | activity change, negative = cytotoxicity [5] -6.65% [at 6.55 µM] | activity change, negative = cytotoxicity [6] -6.17% [at 6.55 µM] | activity change, negative = cytotoxicity [7] -0.93% [at 6.55 µM] | activity change, negative = cytotoxicity [8] -0.307% [at 6.55 µM] | activity change, negative = cytotoxicity [9] 13% [at 6.55 µM] | activity change, negative = cytotoxicity [10] 0.0885% [at 6.55 µM] | activity change, negative = cytotoxicity [11] 1.84% [at 6.55 µM]

C=CC(C)(O)CO[C@@H]1O[C@H](CO)[C@@H](O)[C@H](O)[C@H]1O (stereo partly drawn)
inactive: Potency [1] | Potency [2] | Potency [3] | Potency [4] | Potency [5] | Potency [6] | Potency [7] | Potency [8] | Potency [9] | Potency [10] | Potency [11]

Cc1cc(C)cc(NC(=O)Cc2ccc(OC(C)(C)C(=O)O)cc2)c1
inactive: Potency [1] | Potency [2] | Potency [3] | Potency [4] | Potency [5] | Potency [6] | Potency [7] | Potency [8] | Potency [9] | Potency [10] | Potency [11]

CCC(CC)n1ccc2c(C(=O)NCc3c(C)cc(C)[nH]c3=O)cc(C#N)cc21
inactive: Potency [1] | Potency [2] | Potency [3] | Potency [4] | Potency [5] | Potency [6] | Potency [7] | Potency [8] | Potency [9] | Potency [10] | Potency [11]

OCc1ccccc1O[C@@H]1O[C@H](CO)[C@@H](O)[C@H](O)[C@H]1O
inactive: Potency [1] | Potency [2] | Potency [3] | Potency [4] | Potency [5] | Potency [6] | Potency [7] | Potency [8] | Potency [9] | Potency [10] | Potency [11]

CCC[C@@H]1C[C@@H](C(=O)N[C@@H]([C@H]2O[C@H](SC)[C@H](O)[C@@H](O)[C@@H]2O)[C@@H](C)O)N(C)C1
inactive: Potency [1] | Potency [2] | Potency [3] | Potency [4] | Potency [5] | Potency [6] | Potency [7] | Potency [8] | Potency [9] | Potency [10] | Potency [11]

CCC(CCO[C@@H]1O[C@H](CO[C@H]2OC[C@](O)(CO)[C@H]2O)[C@@H](O)[C@H](O)[C@H]1O)C(C)(C)O (stereo partly drawn)
inactive: Potency [1] | Potency [2] | Potency [3] | Potency [4] | Potency [5] | Potency [6] | Potency [7] | Potency [8] | Potency [9] | Potency [10] | Potency [11]

CC1CCC2(C)C(CC(O)C(O)C23CO3)C1(C)CCC1=CC(O)OC1=O (stereo not drawn)
inactive: Potency [1] | Potency [2] | Potency [3] | Potency [4] | Potency [5] | Potency [6] | Potency [7] | Potency [8] | Potency [9] | Potency [10] | Potency [11]

CCCCNC(=O)[C@@H]1Cc2ccccc2N1C(=O)[C@@H](N)CC
inactive: Potency [1] | Potency [12] | Potency [2] | Potency [3] | Potency [4] | Potency [6] | Potency [7] | Potency [8] | Potency [9] | Potency [10] | Potency [11]

c1ccc(Nc2nc3c(s2)CCCc2[nH]ncc2-3)nc1
inactive: Potency [1] | Potency [12] | Potency [2] | Potency [3] | Potency [5] | Potency [6] | Potency [7] | Potency [8] | Potency [9] | Potency [10] | Potency [11]
